These entries were drawn from the full list.
aSyn UTR act: Activators via SNCA 5'UTR binding, MLPCN; alpha-synuclein 5'UTR reporter, activators screen; activity score, % (tested at 7.5 µM), hits read low; 300,000 compounds, 7.1% hits; in the data active means activity score below about -60%
An asterisk follows results filed as active.

SMILES | aSyn UTR act
COc1cc(/C=C2/SC(=S)N(Cc3ccccc3)C2=O)ccc1O | -67.3*
CC1CCCCN1C(=O)CSc1nc2ncccc2[nH]1 (stereo not given) | -74.8*
COc1ccc(NC(=O)c2ccc(C)o2)c([N+](=O)[O-])c1 | -102.1*
Cc1cc(NC(=O)c2coc(=O)c(Br)c2)ccc1C(C)C | -75.5*
Cc1ccc(S(=O)(=O)N(C)c2ccc(OCC(=O)Nc3nc(-c4ccccc4)cs3)cc2)cc1 | -73.3*
CN(C)/C=N/c1ncn(-c2ncc(C(F)(F)F)cc2Cl)n1 | -84.8*
CC1CCN(S(=O)(=O)N2CCC(C(=O)NC3CCCC3)CC2)CC1 | -96.8*
CCC(=NCCc1c(C)[nH]c2ccc(OC(F)(F)F)cc12)C1=C(O)CC(c2ccccc2)CC1=O (stereo not given) | 107.0
Cc1cccc2nc(CSc3ccc(Cl)cc3)cn12 | -118.0*
O=c1cc(-c2ccccc2)c2ccc(O)cc2o1 | 48.2
CCN(CC)CCCN(C(=O)c1cccs1)c1nc(-c2ccc(OC)cc2)cs1 | -101.5*
COc1ccc(/C=C/C(=O)c2ccc(OC)cc2OC)cc1 | -114.3*
CC(C)(C)NC(=S)NNC(=O)c1cccc(Br)c1 | -120.6*
Cc1c(C(=O)Nc2cccc(Cl)c2)c2ccccn2c1CCc1ccncc1 | -102.9*
Nc1nc(CSCc2ccccc2)nc(N2CCOCC2)n1 | -67.2*
c1ccc(SCc2cc(-c3ccccc3)no2)cc1 | -143.3*
Cc1cccc(/C=C/C(=O)c2ccc(N3CCOCC3)cc2)c1 | -114.3*
O=[N+]([O-])c1ccc(Cl)c(S(=O)(=O)Nc2cccc(-c3ccc(N4CCOCC4)nn3)c2)c1 | -107.9*
Cc1c(C(=O)OCC(C)C)[nH]c2c1C(=O)CC(c1ccco1)C2 (stereo not given) | 69.9
O=c1c(-c2nc3ccccc3s2)cccn1Cc1ccccc1 | -86.8*
CSC1=NC(C)(C)C=C(/C=C/c2ccc(Cl)cc2)N1 | -95.9*
Cc1ccc2nc(-c3ccc(N4C(=N)SC5CS(=O)(=O)CC54)cc3)sc2c1 (stereo not given) | -101.2*
O=C(CSc1nc2ccccc2[nH]1)c1ccco1 | -126.5*
O=C(Nc1ccc(Cl)cc1)OCc1ccccn1 | -134.0*
Cc1ccc(-n2c(C)c(C)c3c(NCCCO)ncnc32)cc1 | -164.9*
SMILES | aSyn UTR act
Cc1ccnc(NCc2cc(C)ccc2O)c1 | -69.1*
COc1ccc(N=C2C(=Nc3ccc(OC)cc3)N(c3ccc(N(C)C)cc3)C(=S)N2c2ccc(OC)cc2)cc1 | 98.6
CCN(CC)c1ccc(C(=S)NC2CCCCC2)cc1 | -64.0*
CCCCN(CC)C(=O)c1cc2cc3ccc(OC)cc3nc2o1 | -110.9*
CSc1nc(-c2ccc(N(C)C)cc2)c(C#N)c(=O)n1C | -71.9*
Nn1c(CSc2ccccn2)nc2ccccc2c1=O | -123.0*
CCOc1cc(C)c(S(=O)(=O)Nc2ccc3cn[nH]c3c2)cc1C | -73.7*
Cc1ccc(C(=O)NCCc2ccccc2)cc1 | 71.1
Cc1cc([N+](=O)[O-])ccc1-c1ccc(C2Nc3ccccc3C(=O)N2O)o1 (stereo not given) | 82.6
O=C(CNC(=S)NC(=O)C1CCCCC1)c1ccccc1 | -125.7*
COc1ccc(CNC(=O)c2ccc(N3CCCC3=O)cc2)cc1 | -71.0*
CCCC(=NCCc1c(C)[nH]c2ccccc12)C1=C(O)CC(c2ccccc2)CC1=O (stereo not given) | 86.5
CCCCNC(=O)CSc1nc2ccc(N3CCOCC3)cc2c(=O)n1CCc1ccccc1 | -91.5*
CCOC(=O)Cc1c(C)nc2cc(-c3ccc(Cl)cc3)[nH]n2c1=O | -66.7*
Nc1c2ccccc2nc2ccccc12 | 89.4
COc1cccc(N2CCN(C(=O)c3ccc(CS(=O)c4ccc(Cl)cc4)o3)CC2)c1 (stereo not given) | 107.3
Cc1ccc(NC(=O)C2Cc3ccccc3O/C2=N\O)cc1C (stereo not given) | -127.4*
CCCC(=O)Nc1cc(C)c2c(=O)oc3ccccc3c2n1 | -73.9*
CCCc1ccc2oc(C(=O)NCCc3cnn(C)c3)c(C)c2c1 | -181.9*
Fc1ccc(-c2nnc(SCc3cccnc3)o2)cc1 | -75.8*
CCCCOC(=O)c1ccc(Nc2ncnc3nc[nH]c23)cc1 | -118.2*
O=[N+]([O-])c1ccc(Sc2n[nH]c(-c3ccccc3)n2)nc1 | -73.0*
CCOC(=O)c1cc(C(=O)Nc2ccccc2F)nn1C | -159.2*
Cc1nc2ccc(NC(=S)NC3CCCCC3)cc2nc1C | -172.5*
O=C(Nc1ccsn1)c1ccc(Cl)cc1Cl | -161.7*
SMILES | aSyn UTR act
Cc1ccc(-c2csc(NC(=O)c3cccc(S(=O)(=O)N4CCN(C)CC4)c3)n2)cc1 | -65.8*
CC(=O)Nc1ccc2nc(-c3cccn3C)[nH]c2c1 | -87.9*
FC(F)Oc1ccc(NC(=S)NC2CCCCCCC2)cc1 | -93.1*
CN(C)c1ccc(Nc2nc(N)c3ccccc3n2)cc1 | 109.1
O=C(Nc1cnc2ccccn2c1=O)c1ccc(Cl)cc1 | -138.7*
CCCc1c(C(=O)N/N=C/c2ccc(OC)c(OCc3ccccc3)c2)nnn1-c1nonc1N | -95.0*
COc1ccc2c(=O)c(-c3ccccc3)coc2c1 | -64.8*
O=S(=O)(c1ccc(NC(=S)Nc2ccc3c(c2)OCO3)cc1)N1CCOCC1 | -227.0*
COc1ccc(CNC(=O)C2COc3ccccc3O2)cc1 (stereo not given) | -62.5*
C/C(=N\Nc1ccc(C(=O)O)cc1)c1ccc(-n2ccnc2)cc1 | -70.2*
CSc1ccc2c(c1)N(CCC1CCCCN1C)c1ccccc1S2 (stereo not given) | 109.5
Cc1ccc2nc(N3C(=O)C(O)=C(C(=O)c4cc5ccccc5o4)C3c3cccs3)sc2c1 (stereo not given) | -85.5*
COCCn1c(C)cc(C(=O)COC(=O)c2ccc(Cl)c(S(N)(=O)=O)c2)c1C | -103.3*
Cc1c(C)c2ccc(OCC(=O)Nc3ccccn3)c(C)c2oc1=O | 109.5
COc1cc(CNc2ccc3[nH]c(=O)[nH]c3c2)ccc1OCc1ccccc1F | -107.4*
Cc1cc2cc(OCc3ccccc3)ccc2n1C | -182.5*
Cc1ccc(C)c(Nc2nc(N)c3ccccc3n2)c1 | -157.4*
CC(=O)c1c(C)oc2ccc(N(C(C)=O)S(=O)(=O)c3ccc(Cl)c([N+](=O)[O-])c3)cc12 | 111.5
COc1cc(/C=N/NC(=O)c2cccs2)ccc1OCc1ccccc1 | -105.4*
CCCCOc1ccc(-c2ncc(N)cn2)cc1 | -95.3*
Cc1nc(N)sc1-c1csc(Nc2ccc(Cl)cn2)n1 | -141.6*
CCC(C)c1ccc(NC(=O)c2cccs2)cc1 (stereo not given) | -71.0*
CC(=O)Nc1ccc2nc(-c3cccs3)[nH]c2c1 | -109.9*
CC(C)Nc1ncnc2c1cnn2-c1ccc(Cl)cc1 | 56.3
CCOCC(=O)Nc1cccc(-c2nc3cccnc3s2)c1C | -62.7*
SMILES | aSyn UTR act
COc1ccccc1C(=O)Nc1cc(-c2ccc(C)cc2)no1 | -177.7*
O=C(Nc1ccc(N2CCOCC2)cc1)NC1CCCCC1 | -78.1*
O=C(c1ccco1)N1CCc2ccccc21 | -97.4*
CN1CCN(/N=C/c2ccc(-c3ccccc3)cc2)CC1 | -133.2*
C#CC(=O)N(c1cccc(OC)c1)C(C(=O)NC1CCCC1)c1cccs1 (stereo not given) | 92.3
O=C(Nc1ccnc(=O)[nH]1)c1sc2ccccc2c1Cl | -111.1*
CN(C)CCNC(=O)c1cc2sc3ccccc3c2s1 | -126.8*
Cc1cccc(/C=N/NC(=O)Cc2cccs2)c1 | -73.8*
CC1CC1c1ccc(/C=C(\C#N)C(=O)Nc2ccc(Cl)cc2)o1 (stereo not given) | -327.9*
O=C(Nc1nc(-c2cccs2)cs1)c1ccco1 | -85.1*
N#C/C(=C\C=C\c1ccccc1[N+](=O)[O-])C(=O)NC1CCCCC1 | -131.6*
O=C(Oc1c(CN2CCOCC2)cc(Cl)c2cccnc12)c1ccccc1F | 105.8
O=C(COC(=O)c1ccc2c(c1Cl)C(=O)c1ccccc1C2=O)NC1CC1 | -66.4*
Cc1ccc(NC(=O)c2ccc(NCCN)c([N+](=O)[O-])c2)cc1 | -98.8*
COc1ccccc1/C=C/C(=O)c1ccc(Cl)cc1 | -61.7*
